Laboratory results taken from PubChem BioAssay (Tox21).
Where “and” joins values, the source holds several entries; their conditions need not be identical. Equal entries are not always repeated. Records with an inconclusive call do not appear. A call without a number means that no potency is given here. Some compounds were tested as several samples or in several runs, with calls that do not always agree. Calls of active or inactive are those of the source. Calls follow the shape of the dose curve; as a rule, active = well fitted curve in the direction sought with a large enough effect in the repeat runs; inconclusive = weak or mixed curves; inactive = no such curve, though single readings can be large; an effect the other way counts as inactive or inconclusive.

Experiments:
[1] = A CellTox Green Cytotoxicity Assay to monitor cytotoxicity in HepG2 cells - 0 hour (AID 1224882); also: nearly all actives have a fitted effect of over 35% in size
Procedure, shortened: (§1)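 Cytotoxicity was tracked as dead-cell DNA fluorescence in HepG2 cells treated with test compounds at 37 C; each time-point value comes from one kinetic series spanning 0, 8, 16, 24, 32 and 40 h.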

[2] = A CellTox Green Cytotoxicity Assay to monitor cytotoxicity in HepG2 cells - 32 hour (AID 1224883); also: nearly all actives have a fitted effect of over 50% in size; also: potency is read from the fitted curve at half-maximal effect
Procedure, shortened: as §1

[3] = A CellTox Green Cytotoxicity Assay to monitor cytotoxicity in HEK293 cells - 8 hour (AID 1224884); also: nearly all actives have a fitted effect of over 35% in size; also: potency is read from the fitted curve at half-maximal effect
Procedure, shortened: (§2)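 Real-time, in one plate: 600 HEK293 cells/well with dead-cell DNA dye, pinned compound after 5 h, 37 C incubation over 40 h; viable cells give no appreciable fluorescence.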

[4] = qHTS RealTime-Glo MT Cell Viability Assay in HepG2 cells - 16 hour (AID 1224885); also: nearly all actives have a fitted effect of over 50% in size; also: potency is read from the fitted curve at half-maximal effect
Procedure, shortened: (§3)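 Real-time, nonlytic viability: 600 HepG2 cells/well mixed with NanoLuc enzyme plus prosubstrate; 5 h settle, compound (DMSO) added by pintool; luminescence monitored over 40 h at 37 C.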

[5] = qHTS RealTime-Glo MT Cell Viability Assay in HEK293 cells - 24 hour (AID 1224886); also: nearly all actives have a fitted effect of over 50% in size; also: potency is read from the fitted curve at half-maximal effect
Procedure, shortened: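 Cells + reagent dispensed (600 cells/well, HEK293) → 5 h at 37 C/5% CO2 → 23 nL compound in DMSO pinned → 40 h at 37 C → luminescence read at 0, 8, 16, 24, 32, 40 h.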

[6] = qHTS RealTime-Glo MT Cell Viability Assay in HEK293 cells - 8 hour (AID 1224887); also: nearly all actives have a fitted effect of over 50% in size; also: potency is read from the fitted curve at half-maximal effect
Procedure, shortened: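 Kinetic, non-lysing viability readout. Seed HEK293 (600/well) with reagent, incubate 5 h at 37 C/5% CO2, pin 23 nL compound in DMSO, incubate at 37 C, read luminescence at 0, 8, 16, 24, 32, 40 h.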

[7] = qHTS RealTime-Glo MT Cell Viability Assay in HepG2 cells - 0 hour (AID 1224889); also: nearly all actives have a fitted effect of over 50% in size
Procedure, shortened: as §3

[8] = A CellTox Green Cytotoxicity Assay to monitor cytotoxicity in HepG2 cells - 8 hour (AID 1224890); also: nearly all actives have a fitted effect of over 45% in size; also: potency is read from the fitted curve at half-maximal effect
Procedure, shortened: as §1

[9] = A CellTox Green Cytotoxicity Assay to monitor cytotoxicity in HEK293 cells - 16 hour (AID 1224888); also: nearly all actives have a fitted effect of over 35% in size; also: potency is read from the fitted curve at half-maximal effect
Procedure, shortened: as §2

[10] = qHTS assay to identify small molecule antagonists of the estrogen receptor alpha (ER-alpha) signaling pathway using the BG1 cell line in the presence of 0.1 nM 17-beta-estradiol - cell viability counter screen (AID 1259241); also: nearly all actives have a fitted effect of over 40% in size
Procedure, shortened: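 Cytotoxicity counter-screen: live-cell protease activity measured by fluorescence (30 min reagent step) in the same wells. Cells were VM7Luc4E2 with endogenous ER-alpha and ERE-driven luciferase, treated 22 hr at 37C alongside 0.1 nM 17beta-estradiol final.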

Row | Compound | Potency [1] | Potency [2] | Potency [3] | Potency [4] | Potency [5] | Potency [6] | Potency [7] | Potency [8] | Potency [9] | Potency [10]
1 | CCCCCCCCCCCCCC[P+](CCCCCC)(CCCCCC)CCCCCC (tested in a mixture with another compound) | inactive | 24.6 µM (active) | 24.6 µM (active) | 49 µM (active) | 6.92 µM (active) | 13.8 µM (active) | inactive | 43.7 µM (active) |  | 
2 | COS(=O)(=O)c1ccc(C)cc1 | inactive | inactive | inactive | inactive | inactive |  | inactive | inactive | inactive | inactive
3 | CCCCCCCCCCCCCCCC[N+](C)(C)C | inactive | 21.1 µM (active) and 19 µM (active) | 21.1 µM (active) and 49 µM (active) | inactive and 54.9 µM (active) and 23.9 µM (active) | 9.42 µM (active) and 21.9 µM (active) and 9.52 µM (active) |  | inactive | 54.9 µM (active) and 21.3 µM (active) | 23.7 µM (active) and 49 µM (active) and 19 µM (active) | inactive
4 | [CH3][Hg][Cl] | inactive | 12.3 µM (active) | inactive | 10.9 µM (active) | 4.89 µM (active) | 6.9 µM (active) | inactive | 15.5 µM (active) |  | 
5 | Nc1ccc([N+](=O)[O-])cc1Cl | inactive | inactive | inactive | inactive | inactive |  | inactive | inactive |  | 
6 | CC(=O)[O-].[Tl+] | inactive | inactive | inactive | inactive |  | inactive | inactive | inactive | inactive | inactive
7 | O=c1[nH]c2ccccc2n1CCCN1CCC(n2c(=O)[nH]c3cc(Cl)ccc32)CC1 | inactive | 21.3 µM (active) | inactive | inactive | 9.52 µM (active) |  | inactive | inactive | inactive | 
8 | Cc1ccc(OP(=O)(Oc2ccccc2)Oc2ccccc2)cc1 | inactive | inactive | inactive | inactive | inactive |  | inactive | inactive | inactive | 
9 | N#CNC#N | inactive | inactive | inactive |  | inactive | inactive | inactive | inactive | inactive | inactive
10 | O=C(NC(=O)c1c(F)cccc1F)Nc1cc(Cl)c(OC(F)(F)C(F)F)c(Cl)c1 | inactive | inactive | inactive |  | inactive | inactive | inactive | inactive | inactive | inactive
11 | CCCCOP(=O)(CCCC)OCCCC | inactive | inactive | inactive | inactive |  |  | inactive | inactive | inactive | inactive
12 | O=C(Nc1ccc2[nH]ccc2c1)c1cc2cc(F)ccc2n1Cc1cccc(F)c1 | inactive | inactive | inactive |  | inactive | inactive | inactive | inactive | inactive | inactive
13 | COP(=O)(OC)SCn1c(=O)oc2cc(Cl)cnc21 | inactive | inactive | inactive | inactive |  | inactive | inactive | inactive | inactive | inactive
14 | NC(=O)c1ccc(N)nc1 | inactive | inactive | inactive | inactive |  | inactive | inactive | inactive | inactive | inactive
15 | Oc1ccc(I)cc1 | inactive | inactive | inactive |  | inactive | inactive | inactive | inactive | inactive | inactive
16 | ClC(Cl)=C(c1ccc(Cl)cc1)c1ccc(Cl)cc1 | inactive | inactive | inactive | inactive |  |  | inactive | inactive | inactive | inactive
17 | O=c1[nH]c2ccccc2n1C1CCN(CCCC(c2ccc(F)cc2)c2ccc(F)cc2)CC1 | inactive | 24.5 µM (active) | inactive |  | 12.3 µM (active) and 16.9 µM (active) | 15.5 µM (active) | inactive | 54.9 µM (active) and inactive | inactive | 
18 | c1cc[c]([Sb]([c]2ccccc2)[c]2ccccc2)cc1 | inactive | inactive | inactive | inactive |  |  | inactive | inactive | inactive | inactive
19 | O=[N+]([O-])O.O=[N+]([O-])O.[Cd] | inactive | 43.6 µM (active) | inactive | inactive |  | inactive | inactive |  |  | 
20 | CCOc1cc(C(C)(C)C)ccc1C1COC(c2c(F)cccc2F)=N1 (centres undefined) | inactive | inactive | inactive | inactive |  | inactive | inactive | inactive | inactive | inactive
21 | C1CCC2CCCCC2C1 (centres undefined) | inactive | inactive | inactive |  | inactive | inactive | inactive | inactive | inactive | 
22 | C[C@@H](Oc1ccc(Cl)cc1Cl)C(=O)O | inactive | inactive | inactive |  | inactive | inactive | inactive | inactive | inactive | 
23 | CC(C)CCCCCCCOP(=O)(Oc1ccccc1)Oc1ccccc1 | inactive | inactive | inactive | inactive |  |  | inactive | inactive |  | inactive
24 | OC(c1ccc(Cl)cc1)(c1ccc(Cl)cc1)C(Cl)(Cl)Cl | inactive | inactive | inactive | inactive |  | 49 µM (active) | inactive | inactive | inactive | inactive
